Laboratory results: PMC5540273 (PLoS ONE, 2017)

Columns and labels:
Details in all cases: concentration: 1 μM, replicates: in singlicate; n = 1
[1] = system: JAK1(JH2domain-pseudokinase)
[2] = system: JAK2(JH1domain-catalytic)
[3] = system: JAK3(JH1domain-catalytic)
JNK1 = system: T1, JNK1
T1 construct: gene MAPK8

JNK2 = system: T2, JNK2
T2 construct: gene MAPK9

JNK3 = system: T3, JNK3
T3 construct: gene MAPK10

KIT-autoinhibited = system: KIT-autoinhibited
KIT = system: KIT
LATS1 = system: LATS1
LATS2 = system: LATS2
LCK = system: LCK
LIMK1 = system: LIMK1
LIMK2 = system: LIMK2
LKB1 = system: T4, LKB1
T4 construct: gene STK11

LOK = system: T5, LOK
T5 construct: gene STK10

LRRK2 = system: LRRK2
LTK = system: LTK
LYN = system: LYN
LZK = system: T6, LZK
T6 construct: gene MAP3K13

MAK = system: MAK
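Also: KINOMEscan kinase panel screen.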

Compound | %Inh [1] | %Inh [2] | %Inh [3] | %Inh (JNK1) | %Inh (JNK2) | %Inh (JNK3) | %Inh (KIT-autoinhibited) | %Inh (KIT) | %Inh (LATS1) | %Inh (LATS2) | %Inh (LCK) | %Inh (LIMK1) | %Inh (LIMK2) | %Inh (LKB1) | %Inh (LOK) | %Inh (LRRK2) | %Inh (LTK) | %Inh (LYN) | %Inh (LZK) | %Inh (MAK)
COc1ccc(-c2coc3ccc(-c4nnc(SCc5ccc(OC)c(C(F)(F)F)c5)o4)cc23)cc1 | 32% | 22% | 0% | 0% | 0% | 0% | 7% | 20% | 25% | 0% | 0% | 25% | 12% | 0% | 24% | 0% | 27% | 0% | 0% | 22%
COc1cc(Nc2nccc(N3CCC(NC(=O)c4cc5ccccc5s4)C3)n2)cc(OC)c1OC (stereo not shown) [GSK1379760] | 0% | 76% | 0% | 17% | 16% | 23% | 0% | 36% | 57% | 5% | 29% | 17% | 24% | 14% | 84% | 0% | 13% | 31% | 30% | 23%
O=C(Nc1ccccc1F)NC1CCN(c2ccnc(Nc3ccc(F)cc3)n2)CC1 [GSK1379800] | 0% | 0% | 0% | 3% | 0% | 0% | 0% | 7% | 0% | 3% | 5% | 0% | 28% | 0% | 0% | 0% | 0% | 0% | 21% | 23%
Nc1ncc(-c2cccnc2)c2scc(-c3ccc4c(c3)CCN4C(=O)Cc3ccccc3)c12 [GSK683281] | 1% | 14% | 0% | 22% | 37% | 9% | 7% | 98.5% | 0% | 19% | 70% | 22% | 36% | 10% | 75% | 0% | 50% | 45% | 0% | 28%
CN(C)Cc1ccc(-c2ccc3c(Nc4ccc(Oc5ccccn5)cc4)ccnc3c2)o1 [GW567148] | 0% | 18% | 0% | 19% | 4% | 0% | 0% | 92.8% | 0% | 0% | 92.9% | 0% | 0% | 0% | 52% | 48% | 0% | 17% | 27% | 13%
COc1ccc(Nc2nccc(N3CCC(NC(=O)Nc4cccc(OC)c4)C3)n2)cc1 (stereo not shown) [GSK1379742] | 0% | 26% | 0% | 14% | 13% | 0% | 31% | 49% | 0% | 0% | 13% | 4% | 0% | 0% | 0% | 14% | 0% | 0% | 0% | 17%
Cc1ccc(F)c(C(=O)Nc2cccc(-c3nn4ccccc4c3-c3ccnc(Nc4cccc(F)c4)n3)c2)c1F [GSK361061] | 0% | 8% | 0% | 29% | 38% | 25% | 2% | 99.4% | 1% | 23% | 97.1% | 33% | 15% | 0% | 98.5% | 6% | 9% | 73% | 0% | 0%
COc1cc(Nc2ncc3c(C)nc(-c4cc5ccccc5[nH]4)n3n2)cc(OC)c1OC [GW869516] | 98.5% | 54% | 11% | 11% | 0% | 0% | 22% | 72% | 0% | 0% | 71% | 0% | 4% | 0% | 8% | 0% | 0% | 26% | 0% | 0%
Nc1ncnc2c1nc(-c1ccccc1)n2-c1ccccc1 [SKF-97293] | 6% | 62% | 7% | 11% | 17% | 0% | 11% | 0% | 35% | 0% | 6% | 0% | 2% | 60% | 21% | 58% | 9% | 8% | 4% | 27%
O=C(Nc1cccc(Oc2ccc3nc(NC(=O)C4CC4)cn3n2)c1)c1ccccc1C(F)(F)F | 7% | 43% | 29% | 0% | 0% | 0% | 91.5% | 100% | 0% | 0% | 72% | 6% | 7% | 0% | 95.1% | 0% | 39% | 57% | 0% | 0%
O=C(Nc1n[nH]c2nc(-c3ccc(O)cc3)ccc12)C1CC1 [SB-710363] | 33% | 53% | 62% | 25% | 13% | 2% | 0% | 12% | 17% | 10% | 24% | 2% | 0% | 9% | 27% | 0% | 58% | 23% | 0% | 90.7%
COc1ccc(Nc2nccc(NCCNC(=O)c3cc4ccccc4s3)n2)cc1 [GSK1379896] | 0% | 23% | 0% | 6% | 27% | 6% | 0% | 5% | 0% | 0% | 19% | 0% | 0% | 1% | 0% | 0% | 0% | 0% | 0% | 27%
Cn1cc(-c2ccc3c(c2)CCN3C(=O)Cc2cccc(F)c2)c2c(N)ncnc21 [GSK2603358] | 0% | 17% | 0% | 12% | 19% | 3% | 7% | 100% | 0% | 13% | 46% | 0% | 0% | 0% | 91.9% | 0% | 33% | 0% | 37% | 27%
Cl.Cl.NCC(NC(=O)c1cc(-c2ccccc2)c(-c2ccnc3[nH]ccc23)s1)c1ccccc1 (stereo not shown) [GSK1321561] | 0% | 41% | 50% | 48% | 57% | 45% | 0% | 12% | 3% | 11% | 87% | 0% | 0% | 0% | 0% | 0% | 21% | 66% | 0% | 23%
CC(=O)N1CCN(c2ccc(Nc3nccc(-c4sc(C(C)C)nc4-c4cccc(NS(=O)(=O)c5cccc(Cl)c5)c4)n3)cn2)CC1 [GSK1660437] | 0% | 40% | 82% | 13% | 16% | 11% | 0% | 96.1% | 0% | 0% | 98.6% | 98.4% | 100% | 0% | 96.8% | 24% | 23% | 74% | 29% | 35%
CCCCc1nn2ncccc2c1-c1ccnc(Nc2ccc(N3CCN(C)CC3)cc2)n1 [GW684941] | 4% | 87% | 27% | 95.1% | 98.9% | 97.6% | 97% | 100% | 0% | 0% | 99.1% | 70% | 97% | 0% | 60% | 60% | 0% | 83% | 28% | 20%
Nc1ncc(-c2ccc3nccc(-c4ccncc4)c3c2)cc1S(=O)(=O)N1CCOCC1 [GSK1627798] | 0% | 0% | 0% | 26% | 19% | 10% | 0% | 16% | 0% | 0% | 20% | 0% | 0% | 0% | 0% | 0% | 0% | 0% | 0% | 22%
COc1cc(Nc2nccc(-c3c(-c4cccc(NC(=O)c5c(F)cccc5F)c4)nn4ccccc34)n2)cc(OC)c1OC [GSK323521] | 0% | 11% | 0% | 12% | 15% | 3% | 23% | 100% | 0% | 11% | 23% | 2% | 12% | 0% | 85% | 0% | 26% | 28% | 0% | 9%
Cc1ccc(C)c(NC(=O)NC2CCN(c3ccnc(Nc4ccc(F)cc4)n3)C2)c1 (stereo not shown) [GSK1379720] | 0% | 0% | 0% | 45% | 10% | 0% | 0% | 14% | 12% | 0% | 0% | 9% | 0% | 2% | 0% | 0% | 17% | 4% | 41% | 6%
O=C(Nc1n[nH]c2cc(-c3ccoc3)ccc12)C1CC1 [SB-738481] | 29% | 18% | 0% | 8% | 0% | 6% | 8% | 77% | 0% | 3% | 0% | 14% | 22% | 0% | 0% | 0% | 13% | 11% | 0% | 3%
